Assay results as given in the supplement of paper PMC13380429.

Tested on: Vero E6 infected with SARS-CoV-2
Assay: inhibition of SARS-CoV-2 cytopathic effect; higher = more antiviral protection, active = above 15
Conditions: 48 h

Measured: inhibition of SARS-CoV-2 cytopathic effect

Nc1ccn([C@H]2C[C@H](O)[C@@H](CO)O2)c(=O)n1 [torcitabine]
inactive: 1 nM -1.42% | 8.33 nM -0.61% | 100 nM 0.39% | 833.33 nM -0.39% | 10000 nM 1.92%

COc1cc(/C=C/C(=O)N2CCN(CC(=O)N3CCCC3)CC2)cc(OC)c1OC [cinepazide]
inactive: 1 nM 5.93% | 8.33 nM 5.29% | 100 nM 8.11% | 833.33 nM -1.14% | 10000 nM 0.17%

CC12CCC(CC1=O)C2(C)C (stereo not drawn) [camphor-(+)]
inactive: 1 nM 1.23% | 8.33 nM 0.085% | 100 nM -0.16% | 833.33 nM 1.82% | 10000 nM -0.53%

CC(C)(C)c1ccc(S(=O)(=O)Nc2ccc(Cl)cc2C(=O)c2cc[n+]([O-])cc2)cc1 [vercirnon]
inactive: 1 nM 1.28% | 8.33 nM 1.21% | 100 nM 2.63% | 833.33 nM 4.3% | 10000 nM 1.46%

CN(C)C(=N)NCCC[C@H](N)C(=O)O [asymmetrical-dimethylarginine]
inactive: 1 nM -0.33% | 8.33 nM -0.09% | 100 nM -1.65% | 833.33 nM 0.84% | 10000 nM 1.97%

Nc1nc2[nH]cnc2c(=S)[nH]1 [thioguanine]
inactive: 1 nM -0.56% | 8.33 nM -0.26% | 100 nM 1.4% | 833.33 nM 2.65% | 10000 nM 5.44%

CCCC[P+](CCCC)(CCCC)Cc1ccc(NC(=O)[C@H](Cc2ccc3ccccc3c2)N/C(=N/C2CCCCC2)NC2CCCCC2)cc1
inactive: 1 nM -1.29% | 8.33 nM -0.27% | 100 nM -4.22% | 833.33 nM -4.62% | 10000 nM -2.72%

CC(=O)O[C@H]1CC[C@@]2(C)C(=CC[C@@H]3[C@@H]2CC[C@]2(C)C(=O)CC[C@@H]32)C1 [prasterone-acetate]
inactive: 1 nM -0.78% | 8.33 nM 2.86% | 100 nM 3.18% | 833.33 nM 4.82% | 10000 nM -2.88%

NC(=O)N1c2ccccc2CC(=O)c2ccccc21 [oxcarbazepine]
inactive: 1 nM 0.74% | 8.33 nM 3.71% | 100 nM 4.19% | 833.33 nM -0.85% | 10000 nM 4.57%

C=C(c1ccccc1OCc1cccc(Cl)c1)n1ccnc1 [croconazole]
inactive: 1 nM -1.55% | 8.33 nM -2.51% | 100 nM 0.21% | 833.33 nM 2.28% | 10000 nM -1.36%

COc1ccc(C[C@H]2NC[C@H](O)[C@H]2OC(C)=O)cc1 [anisomycin]
inactive: 1 nM 3.91% | 8.33 nM 6% | 833.33 nM 7.95% | 10000 nM -30.6%
active: 100 nM 44.2%

Nc1c(CC(=O)O)cccc1C(=O)c1ccccc1 [amfenac]
inactive: 1 nM 0.42% | 8.33 nM 0.91% | 100 nM 1.2% | 833.33 nM -0.82% | 10000 nM -2.19%

C=CCN1CC[C@]23c4c5ccc(O)c4O[C@H]2C(=O)CC[C@@]3(O)[C@H]1C5
inactive: 1 nM -1.98% | 8.33 nM 1.85% | 100 nM 1.15% | 833.33 nM 3.34% | 10000 nM 0.28%

C=CC1=C(C)c2cc3[nH]c(cc4nc(cc5[nH]c(cc1n2)c(C)c5CCC(=O)O)C(CCC(=O)O)=C4C)c(C)c3C=C [protoporphyrin-IX]
inactive: 1 nM -0.78% | 8.33 nM -0.99% | 100 nM -0.13% | 833.33 nM -0.31% | 10000 nM -4.69%

O=C(c1cccc(Cl)c1F)N1CCN(Cc2cccc(Nc3nccs3)n2)CC1
inactive: 1 nM -0.75% | 8.33 nM -9.29% | 100 nM 0.91% | 833.33 nM -4.51% | 10000 nM -1.08%

c1cncc(CN2CCC(n3ncc4c(N5CCOCC5)nc(-c5ccc6[nH]ccc6c5)nc43)CC2)c1
active: 10000 nM 17.7%
inactive: 1 nM 1.62% | 8.33 nM 0.29% | 100 nM 2.14% | 833.33 nM 12.2%

COc1cc(N2CCC(N3CCN(C)CC3)CC2)ccc1Nc1ncc(Cl)c(Nc2ccccc2P(C)(C)=O)n1 [brigatinib]
inactive: 1 nM 0.45% | 8.33 nM -1.85% | 100 nM -2.21% | 833.33 nM -0.42% | 10000 nM -5.17%

C=C(C)[C@@H]1CC[C@]2(C(=O)O)CC[C@]3(C)[C@H](CC[C@@H]4[C@@]5(C)CC[C@H](O)C(C)(C)[C@@H]5CC[C@]43C)[C@@H]12 [betulinic-acid]
inactive: 1 nM -1.47% | 8.33 nM -3.53% | 100 nM -2.01% | 833.33 nM 0.38% | 10000 nM 0.04%

Cn1c(COc2ccc(CC3SC(=O)NC3=O)cc2)nc2ccccc2c1=O (stereo not given) [balaglitazone]
inactive: 1 nM -1.69% | 8.33 nM -0.56% | 100 nM -0.1% | 833.33 nM -2.45% | 10000 nM -7.04%

c1ccc2nc(C3=NCCN3)ccc2c1
inactive: 1 nM -1% | 8.33 nM 0.61% | 100 nM 2.25% | 833.33 nM 3.75% | 10000 nM 2.01%

COc1ccc(-c2cc(=O)c3c(O)cc(O)cc3o2)cc1O [diosmetin]
inactive: 1 nM -0.61% | 8.33 nM -0.9% | 100 nM -1.66% | 833.33 nM -3.02% | 10000 nM 2.95%

CCCCCCCCCCCCCC[C@@H](O)[C@@H](O)[C@@H](N)CO [phytosphingosine]
inactive: 1 nM -6.1% | 8.33 nM -0.27% | 100 nM -1.1% | 833.33 nM -3.05% | 10000 nM -6.04%

CCN(CC)CCCCNc1ncc2cc(-c3cc(OC)cc(OC)c3)c(NC(=O)NC(C)(C)C)nc2n1
inactive: 1 nM -0.74% | 8.33 nM 1.53% | 100 nM -0.45% | 833.33 nM -4.96%
active: 10000 nM 45.1%

Cc1cc(-c2cc(O)ccc2Cl)cc2nnc(Nc3ccc(OCCN4CCCC4)cc3)nc12
inactive: 1 nM -1.19% | 8.33 nM 1.04% | 100 nM 4.54% | 833.33 nM -1.25% | 10000 nM -21.4%

Cc1cc(C)nc(SCC(=O)Nc2ncc(Cc3cccc4ccccc34)s2)n1
inactive: 1 nM 0.9% | 8.33 nM -1.68% | 100 nM 1.78% | 833.33 nM 0.63% | 10000 nM 2.48%

Nc1cc(C(F)(F)F)c(-c2cc(N3CCOCC3)nc(N3CCOCC3)n2)cn1 [buparlisib]
inactive: 1 nM 2.05% | 8.33 nM 0.38% | 100 nM -0.73% | 833.33 nM -3.58% | 10000 nM -12.6%

CCCCC[C@H](O)/C=C/[C@H]1[C@H](O)CC(=O)[C@@H]1CCCCCCC(=O)O [alprostadil]
inactive: 1 nM 1.09% | 8.33 nM 3.65% | 100 nM 0.04% | 833.33 nM -3.27% | 10000 nM 0.55%

O=C1NCN(c2ccccc2)C12CCN(CCCC(c1ccc(F)cc1)c1ccc(F)cc1)CC2 [fluspirilene]
inactive: 1 nM 0.39% | 8.33 nM -2.06% | 100 nM -3.28% | 833.33 nM -5.63% | 10000 nM 10.3%

Cc1cc2nc3c(=O)[nH]c(=O)nc-3n(C[C@H](O)[C@H](O)[C@H](O)COP(=O)(O)O)c2cc1C [riboflavin-5-phosphate-sodium]
inactive: 1 nM 0.5% | 8.33 nM 3.45% | 100 nM -0.48% | 833.33 nM 1.47% | 10000 nM 0.24%

O=C(CCCN1CCC(O)(c2ccc(Cl)cc2)CC1)c1ccc(F)cc1 [haloperidol]
inactive: 1 nM 0.65% | 8.33 nM 1.48% | 100 nM -0.07% | 833.33 nM 0.5% | 10000 nM -1.23%

CC(OC(=O)NCC1(CC(=O)O)CCCCC1)OC(=O)C(C)C (stereo not given) [gabapentin-enacarbil]
inactive: 1 nM -7.45% | 8.33 nM -8.92% | 100 nM -4.27% | 833.33 nM -4.9% | 10000 nM -8.44%

CCCCN(CC)c1nc(C)nc2c1c(C)c(C)n2-c1c(C)cc(C)cc1C [antalarmin]
inactive: 1 nM -0.13% | 8.33 nM -2.86% | 100 nM 1.21% | 833.33 nM -0.62% | 10000 nM 2%

O=C(O)CCn1c2c(c3ccccc31)C[C@H](NS(=O)(=O)c1ccc(F)cc1)CC2 [ramatroban]
inactive: 1 nM -0.49% | 8.33 nM 0.09% | 100 nM 0.01% | 833.33 nM 0.06% | 10000 nM 2.02%

O=C(O)[C@H]1CN(C/C=C/P(=O)(O)O)CCN1 [midafotel]
inactive: 1 nM -2.43% | 8.33 nM -0.69% | 100 nM 0.17% | 833.33 nM 1.03% | 10000 nM 3.52%

O=C(O)COc1cccc(CN(Cc2ccc(-n3cccn3)cc2)S(=O)(=O)c2cccnc2)c1 [taprenepag]
inactive: 1 nM 0.31% | 8.33 nM -1.59% | 100 nM -0.6% | 833.33 nM -0.14% | 10000 nM 0.98%

CC(C)=CCC/C(C)=C/CNCCNC1C2CC3CC(C2)CC1C3 (stereo not given)
inactive: 1 nM 0.6% | 8.33 nM 0.09% | 100 nM 1.62% | 833.33 nM 1.05% | 10000 nM 0.17%

Cc1[nH]c2ccc(F)cc2c1-c1nc2c3cccnc3c3ncccc3c2[nH]1
inactive: 1 nM 0.2% | 8.33 nM 1.01% | 100 nM 0.29% | 833.33 nM -0.86% | 10000 nM 2.7%

CN(CCOc1ccc(C[C@H](Nc2ccccc2C(=O)c2ccccc2)C(=O)O)cc1)c1ccccn1
inactive: 1 nM 2.1% | 8.33 nM 2.86% | 100 nM 0.52% | 833.33 nM 0.58% | 10000 nM -1.74%

N#C[C@@H]1C[C@@H]2C[C@@H]2N1C(=O)[C@@H](N)C12CC3CC(CC(O)(C3)C1)C2
inactive: 1 nM -1.01% | 8.33 nM -0.66% | 100 nM 0.62% | 833.33 nM 0.34% | 10000 nM 2.08%
